Molecules are shown by their SMILES.

In one test the test system is MCF10A. The test can be described thus: perturbation Mahalanobis distance of morphological profile vs DMSO controls (Mahalanobis distance (SD units)); higher = stronger morphological change, active = 7 or more. To be noted: screen batch: Batch1_Mahalanobis_Distance; 72 h. On the procedure: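 MCF10A cells were seeded onto drugs dispensed acoustically into 384-well plates, using one dose per drug chosen from its human peak plasma concentration, and incubated for 72 h at 37 °C. Cells were stained for DNA, tubulin and mitochondria and imaged; 78 CellProfiler features were extracted, plate-normalised and compared with DMSO wells.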
Consider `C[C@@H]1O[C@@]2(CS1)CN1CCC2CC1` [Cevimeline] (1.5 µM), for which the “perturbation Mahalanobis distance” value was 3.07 (inactive). `O=C1CC2(CCCC2)CC(=O)N1CCCCN1CCN(c2ncccn2)CC1` [Buspirone] (0.05 µM): the “perturbation Mahalanobis distance” value is 1.84 (inactive). Still for that read-out and setting: the result for `Nc1nc(=O)c2ncn(COC(CO)CO)c2[nH]1` [Ganciclovir] (98 µM) reads 3.22 (inactive). Same read-out and setting: the result for `COc1cc(C)c(/C=C/C(C)=C/C=C/C(C)=C/C(=O)O)c(C)c1C` [Acitretin] (7.7 µM) reads 6.19 (inactive); that for `CO[C@H]1O[C@@H]2O[C@@]3(C)CC[C@H]4[C@H](C)CC[C@@H]([C@H]1C)[C@@]24OO3` [Artemether] (3.9 µM), 1.96 (inactive). Take `CCCc1nc(C(C)(C)O)c(C(=O)O)n1Cc1ccc(-c2ccccc2-c2nn[nH]n2)cc1` [Olmesartan] (10 µM): the “perturbation Mahalanobis distance” value is 2.22 (inactive). Take `CC(N=C(NC#N)Nc1ccncc1)C(C)(C)C` (stereo unspecified) [Pinacidil] (8.3 µM): the “perturbation Mahalanobis distance” value is 4.94 (inactive). As to `CCC(c1ccccc1)c1c(O)oc2ccccc2c1=O` (stereo unspecified) [Phenprocoumon] (64.2 µM), the “perturbation Mahalanobis distance” value was 2.32 (inactive). On the same count and under the same terms, under `Cc1cn[nH]c1` [Fomepizole] (299.6 µM) stands 2.14 (inactive); under `CC[C@]1(O)C[C@H]2CN(CCc3c([nH]c4ccccc34)[C@@](C(=O)OC)(c3cc4c(cc3OC)N(C)[C@H]3[C@@](O)(C(=O)OC)[C@H](OC(C)=O)[C@]5(CC)C=CCN6CC[C@]43[C@@H]65)C2)C1` [Vinblastine] (0.12 µM), 11.4 (active). Still for that read-out and setting: the result for `CCOC(=O)c1ncn2c1CN(C)C(=O)c1cc(F)ccc1-2` [Flumazenil] (1.6 µM) reads 4.28 (inactive); that for `CCCCC(F)(F)[C@@]1(O)CC[C@H]2[C@@H](CC(=O)[C@@H]2CCCCCCC(=O)O)O1` [Lubiprostone] (64 µM), 2.4 (inactive); that for `NS(=O)(=O)Cc1noc2ccccc12` [Zonisamide] (141.4 µM), 2.42 (inactive). Take `COCCCC/C(=N\OCCN)c1ccc(C(F)(F)F)cc1` [Fluvoxamine] (3.9 µM): the “perturbation Mahalanobis distance” value is 2.43 (inactive). The same measure, in the same setting: under `NC(=O)N[C@@H](CCC(=O)O)C(=O)O` [Carglumic Acid] (68.4 µM) stands 2.14 (inactive); under `CCOC(=O)C1=C[C@@H](OC(CC)CC)[C@H](NC(C)=O)[C@@H](N)C1` [Oseltamivir] (1 µM), 2.31 (inactive); under `CCCc1cc(=O)[nH]c(=S)[nH]1` [Propylthiouracil] (90 µM), 2.49 (inactive). With `CC(=O)c1ccc(S(=O)(=O)NC(=O)NC2CCCCC2)cc1` [Acetohexamide] (10 µM), the “perturbation Mahalanobis distance” value was 3.84 (inactive). Regarding `c1cnc2cc3c(cc2n1)C1CNCC3C1` [Varenicline] (0.24 µM), the “perturbation Mahalanobis distance” value is 2.52 (inactive). On the same count and under the same terms, under `C[C@@H](NCCCc1cccc(C(F)(F)F)c1)c1cccc2ccccc12` [Cinacalcet] (0.4 µM) stands 2.7 (inactive).

As to `CC[C@H]1OC(=O)[C@H](C)[C@@H](O[C@H]2C[C@@](C)(OC)[C@@H](O)[C@H](C)O2)[C@H](C)[C@@H](O[C@@H]2O[C@H](C)C[C@H](N(C)C)[C@H]2O)[C@](C)(O)C[C@@H](C)CN(C)[C@H](C)[C@@H](O)[C@]1(C)O` [Azithromycin] (6.7 µM), the “perturbation Mahalanobis distance” value was 3.29 (inactive).

The same test, now with this note: screen batch: Batch2_Mahalanobis_Distance; 72 h.
As to `C[C@@H]1O[C@@]2(CS1)CN1CCC2CC1` [Cevimeline] (1.5 µM), the “perturbation Mahalanobis distance” value was 3.45 (inactive).

For the compound `O=C1CC2(CCCC2)CC(=O)N1CCCCN1CCN(c2ncccn2)CC1` [Buspirone] (0.05 µM), the “perturbation Mahalanobis distance” value is 3.36 (inactive). Same read-out and setting: under `Nc1nc(=O)c2ncn(COC(CO)CO)c2[nH]1` [Ganciclovir] (98 µM) stands 3.75 (inactive). Still for that read-out and setting: under `CO[C@H]1O[C@@H]2O[C@@]3(C)CC[C@H]4[C@H](C)CC[C@@H]([C@H]1C)[C@@]24OO3` [Artemether] (3.9 µM) stands 2.48 (inactive); under `CCCc1nc(C(C)(C)O)c(C(=O)O)n1Cc1ccc(-c2ccccc2-c2nn[nH]n2)cc1` [Olmesartan] (10 µM), 2.24 (inactive); under `CC(N=C(NC#N)Nc1ccncc1)C(C)(C)C` (stereo unspecified) [Pinacidil] (8.3 µM), 4.16 (inactive). On the same count and under the same terms, the result for `CCC(c1ccccc1)c1c(O)oc2ccccc2c1=O` (stereo unspecified) [Phenprocoumon] (64.2 µM) reads 3.97 (inactive); that for `Cc1cn[nH]c1` [Fomepizole] (299.6 µM), 3.81 (inactive). As for `CCOC(=O)c1ncn2c1CN(C)C(=O)c1cc(F)ccc1-2` [Flumazenil] (1.6 µM), the “perturbation Mahalanobis distance” value was 3.54 (inactive). On to `CCCCC(F)(F)[C@@]1(O)CC[C@H]2[C@@H](CC(=O)[C@@H]2CCCCCCC(=O)O)O1` [Lubiprostone] (64 µM), for which the “perturbation Mahalanobis distance” value is 2.48 (inactive). On the same count and under the same terms, the result for `NS(=O)(=O)Cc1noc2ccccc12` [Zonisamide] (141.4 µM) reads 2.95 (inactive); that for `COCCCC/C(=N\OCCN)c1ccc(C(F)(F)F)cc1` [Fluvoxamine] (3.9 µM), 2.47 (inactive); that for `NC(=O)N[C@@H](CCC(=O)O)C(=O)O` [Carglumic Acid] (68.4 µM), 2.6 (inactive). The same measure, in the same setting: under `CCOC(=O)C1=C[C@@H](OC(CC)CC)[C@H](NC(C)=O)[C@@H](N)C1` [Oseltamivir] (1 µM) stands 1.77 (inactive); under `O=C(Nc1ccc([N+](=O)[O-])cc1Cl)c1cc(Cl)ccc1O` [Niclosamide] (5.3 µM), 5.7 (inactive); under `CCCc1cc(=O)[nH]c(=S)[nH]1` [Propylthiouracil] (90 µM), 2.52 (inactive). Take `CC(=O)c1ccc(S(=O)(=O)NC(=O)NC2CCCCC2)cc1` [Acetohexamide] (10 µM): the “perturbation Mahalanobis distance” value is 4.7 (inactive). The same measure, in the same setting: the result for `c1cnc2cc3c(cc2n1)C1CNCC3C1` [Varenicline] (0.24 µM) reads 2.29 (inactive). Still for that read-out and setting: the result for `C[C@@H](NCCCc1cccc(C(F)(F)F)c1)c1cccc2ccccc12` [Cinacalcet] (0.4 µM) reads 2.58 (inactive); that for `CC[C@H]1OC(=O)[C@H](C)[C@@H](O[C@H]2C[C@@](C)(OC)[C@@H](O)[C@H](C)O2)[C@H](C)[C@@H](O[C@@H]2O[C@H](C)C[C@H](N(C)C)[C@H]2O)[C@](C)(O)C[C@@H](C)CN(C)[C@H](C)[C@@H](O)[C@]1(C)O` [Azithromycin] (6.7 µM), 4.74 (inactive).

The values above are taken from the supplement of paper PMC6853941.
